Assay results: article PMC10812921, “Transcriptional Coactivator BOB1 (OBF1, OCA-B) Modulates the Specificity of DNA Recognition by the POU-Domain Factors OCT1 and OCT2 in a Monomeric Configuration”

biological target: POU1 (OCT1 POU domain) (human, UniProt P14859 260-458); assay: EMSA-SELEX-seq; no BOB1; 20 mM Tris-HCl pH 7.6, 140 mM NaCl, 10% glycerol, 0.5 mM EDTA, 0.05% Triton X-100, 0.1 mg/mL BSA, 0.1 mg/mL poly(dI-dC), 5 mM DTT, room temperature, 20 min; high values mean tight binding; conditions: protein: recombinant; dsDNA, one strand shown
Sequence (P14859 260-458): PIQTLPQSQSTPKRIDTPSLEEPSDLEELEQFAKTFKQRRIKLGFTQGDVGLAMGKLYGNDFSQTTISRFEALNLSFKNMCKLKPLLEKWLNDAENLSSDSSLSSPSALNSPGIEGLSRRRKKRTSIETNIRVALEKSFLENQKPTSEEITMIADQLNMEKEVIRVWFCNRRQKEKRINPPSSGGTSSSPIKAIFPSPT
Procedure, shortened: (§1)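 Binding preference is reported as the percentage of sequenced 8-mers that match a motif pattern. Tagged POU-domain proteins were made in E. coli BL21, purified under denaturing conditions and renatured. A 30 ng portion was combined with 300 ng of a PCR-amplified double-stranded random 35-nt library, with or without 28 ng coactivator protein, in 20 μL Tris–HCl pH 7.6 binding buffer for 20 min at RT. Complex bands were excised from native 6% PAGE, eluted and PCR-amplified over four rounds before Illumina sequencing.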

| Sequence | binding signal |
| --- | --- |
| ATCGCAAG | 0.0179 % of ANNNNAAN 8-mers |
| AGCGTAAA | 0.0427 % of ANNNNAAN 8-mers |
| AATCCAAA | 0.0507 % of ANNNNAAN 8-mers |
| ACATAAAT | 0.23 % of ANNNNAAN 8-mers |
| ATAAAAAA | 0.0995 % of ANNNNAAN 8-mers |
| ACGGTAAA | 0.0389 % of ANNNNAAN 8-mers |
| ACGCAAAG | 0.098 % of ANNNNAAN 8-mers |
| AGCCAAAA | 0.0355 % of ANNNNAAN 8-mers |
| AGGCCAAA | 0.029 % of ANNNNAAN 8-mers |
| ACTGAAAT | 0.0522 % of ANNNNAAN 8-mers |
| AATAGAAA | 0.0759 % of ANNNNAAN 8-mers |
| ACTATAAC | 0.0156 % of ANNNNAAN 8-mers |
| AAAAAAAC | 0.0583 % of ANNNNAAN 8-mers |
| AACAAAAT | 0.119 % of ANNNNAAN 8-mers |
| ATAAAAAT | 0.131 % of ANNNNAAN 8-mers |
| ACGCGAAA | 0.0179 % of ANNNNAAN 8-mers |
| AGCCGAAG | 0.0168 % of ANNNNAAN 8-mers |
| ATCGCAAA | 0.0515 % of ANNNNAAN 8-mers |
| AGCCAAAT | 0.0858 % of ANNNNAAN 8-mers |
| AGCAAAAT | 0.102 % of ANNNNAAN 8-mers |

| Sequence | binding signal |
| --- | --- |
| ACGTTAAT | 0.112 % of ANNNNAAN 8-mers |
| AGCCCAAG | 0.0111 % of ANNNNAAN 8-mers |
| AGCGTAAG | 0.0214 % of ANNNNAAN 8-mers |
| AGCTTAAG | 0.029 % of ANNNNAAN 8-mers |
| ACGAAAAC | 0.0256 % of ANNNNAAN 8-mers |
| ACTAAAAC | 0.0233 % of ANNNNAAN 8-mers |
| ATTATAAA | 0.152 % of ANNNNAAN 8-mers |
| ACTCGAAG | 0.0187 % of ANNNNAAN 8-mers |
| AACGGAAT | 0.0698 % of ANNNNAAN 8-mers |
| ACCTTAAT | 0.0629 % of ANNNNAAN 8-mers |
| AAGCTAAT | 0.0969 % of ANNNNAAN 8-mers |
| ACCCGAAG | 0.0126 % of ANNNNAAN 8-mers |
| AATATAAG | 0.101 % of ANNNNAAN 8-mers |
| ACCTGAAC | 0.021 % of ANNNNAAN 8-mers |
| AGTTTAAG | 0.05 % of ANNNNAAN 8-mers |
| ATTGTAAC | 0.0362 % of ANNNNAAN 8-mers |
| AATGCAAC | 0.0435 % of ANNNNAAN 8-mers |
| ACTCCAAC | 0.0126 % of ANNNNAAN 8-mers |
| AGTAAAAT | 0.226 % of ANNNNAAN 8-mers |

biological target: T1, POU2 (OCT2 POU domain) (human, UniProt P09086 175-386); assay: as above; conditions: protein: recombinant; dsDNA, one strand shown
T1 sequence: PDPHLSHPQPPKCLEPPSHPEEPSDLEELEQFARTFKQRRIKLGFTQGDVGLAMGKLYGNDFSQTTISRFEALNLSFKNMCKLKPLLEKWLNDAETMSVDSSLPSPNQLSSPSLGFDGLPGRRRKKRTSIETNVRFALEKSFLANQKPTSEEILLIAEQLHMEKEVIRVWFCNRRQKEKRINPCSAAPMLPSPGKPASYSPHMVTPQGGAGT
Procedure, shortened: as §1

| Sequence | binding signal |
| --- | --- |
| ATCGCAAG | 0.0219 % of ANNNNAAN 8-mers |
| AGCGTAAA | 0.0455 % of ANNNNAAN 8-mers |
| AATCCAAA | 0.0386 % of ANNNNAAN 8-mers |
| ACATAAAT | 0.251 % of ANNNNAAN 8-mers |
| ATAAAAAA | 0.1 % of ANNNNAAN 8-mers |
| ACGGTAAA | 0.0524 % of ANNNNAAN 8-mers |
| ACGCAAAG | 0.061 % of ANNNNAAN 8-mers |
| AGCCAAAA | 0.038 % of ANNNNAAN 8-mers |
| AGGCCAAA | 0.027 % of ANNNNAAN 8-mers |
| ACTGAAAT | 0.0639 % of ANNNNAAN 8-mers |
| AATAGAAA | 0.0972 % of ANNNNAAN 8-mers |
| ACTATAAC | 0.0196 % of ANNNNAAN 8-mers |
| AAAAAAAC | 0.0593 % of ANNNNAAN 8-mers |
| AACAAAAT | 0.0926 % of ANNNNAAN 8-mers |
| ATAAAAAT | 0.125 % of ANNNNAAN 8-mers |
| ACGCGAAA | 0.0265 % of ANNNNAAN 8-mers |
| AGCCGAAG | 0.0201 % of ANNNNAAN 8-mers |
| ATCGCAAA | 0.0478 % of ANNNNAAN 8-mers |

| Sequence | binding signal |
| --- | --- |
| AGCCAAAT | 0.0702 % of ANNNNAAN 8-mers |
| AGCAAAAT | 0.0702 % of ANNNNAAN 8-mers |
| ACGTTAAT | 0.163 % of ANNNNAAN 8-mers |
| AGCGTAAG | 0.0293 % of ANNNNAAN 8-mers |
| AGCTTAAG | 0.0391 % of ANNNNAAN 8-mers |
| ACGAAAAC | 0.0259 % of ANNNNAAN 8-mers |
| ACTAAAAC | 0.0311 % of ANNNNAAN 8-mers |
| ATTATAAA | 0.204 % of ANNNNAAN 8-mers |
| ACTCGAAG | 0.0207 % of ANNNNAAN 8-mers |
| AACGGAAT | 0.0949 % of ANNNNAAN 8-mers |
| ACCTTAAT | 0.0679 % of ANNNNAAN 8-mers |
| AAGCTAAT | 0.136 % of ANNNNAAN 8-mers |
| ACCCGAAG | 0.0109 % of ANNNNAAN 8-mers |
| AATATAAG | 0.123 % of ANNNNAAN 8-mers |
| AGTTTAAG | 0.0656 % of ANNNNAAN 8-mers |
| ATTGTAAC | 0.0374 % of ANNNNAAN 8-mers |
| AATGCAAC | 0.0409 % of ANNNNAAN 8-mers |
| AGTAAAAT | 0.179 % of ANNNNAAN 8-mers |

biological target: POU1 (OCT1 POU domain);BOB1 (OBF1, OCA-B) (human;human, UniProt P14859;Q16633 260-458;1-256, |); assay: EMSA-SELEX-seq; with BOB1 (ternary complex band); 20 mM Tris-HCl pH 7.6, 140 mM NaCl, 10% glycerol, 0.5 mM EDTA, 0.05% Triton X-100, 0.1 mg/mL BSA, 0.1 mg/mL poly(dI-dC), 5 mM DTT, room temperature, 20 min; high values mean tight binding; conditions: protein: recombinant;recombinant; copies: 1;1; dsDNA, one strand shown
Sequence (P14859 260-458, one chain of several): as the sequence (P14859 260-458) above
Procedure, shortened: as §1

| Sequence | binding signal |
| --- | --- |
| ATCGCAAG | 0.023 % of ANNNNAAN 8-mers |
